How the values were obtained:
Assay in all cases: log2 ratio of Biotin-Ahx-Ub-VS probe labelling (fragment/DMSO); higher = less target engagement (more negative = stronger competition), active = hit call of the paper (q ≤ 0.05, log2 ratio ≤ -1)
Conditions in all cases: compound concentration: 200 uM; treatment time: 3 h
USP34 = USP34 (UniProt Q70CQ2)
Summary of the method: (§1)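 Labelled DUBs from HEK293T lysate were NeutrAvidin-enriched, digested with LysC and trypsin, and run by diaPASEF LC-MS/MS. Before that, each 495 µg sample in Tris/CHAPS/IGEPAL buffer with protease inhibitors was treated in triplicate with fragment at 200 µM or vehicle for 3 h, then with Biotin-Ahx-Ub-VS at 0.5 µM final for 1 h. Values are average log2 ratios of fragment over vehicle by unpaired t-test, based on global-median-normalised Spectronaut label-free quantities from proteins with ≥2 unique peptides.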

USP36 = target: T1, USP36 (UniProt Q9P275)
T1 sequence (whole entry): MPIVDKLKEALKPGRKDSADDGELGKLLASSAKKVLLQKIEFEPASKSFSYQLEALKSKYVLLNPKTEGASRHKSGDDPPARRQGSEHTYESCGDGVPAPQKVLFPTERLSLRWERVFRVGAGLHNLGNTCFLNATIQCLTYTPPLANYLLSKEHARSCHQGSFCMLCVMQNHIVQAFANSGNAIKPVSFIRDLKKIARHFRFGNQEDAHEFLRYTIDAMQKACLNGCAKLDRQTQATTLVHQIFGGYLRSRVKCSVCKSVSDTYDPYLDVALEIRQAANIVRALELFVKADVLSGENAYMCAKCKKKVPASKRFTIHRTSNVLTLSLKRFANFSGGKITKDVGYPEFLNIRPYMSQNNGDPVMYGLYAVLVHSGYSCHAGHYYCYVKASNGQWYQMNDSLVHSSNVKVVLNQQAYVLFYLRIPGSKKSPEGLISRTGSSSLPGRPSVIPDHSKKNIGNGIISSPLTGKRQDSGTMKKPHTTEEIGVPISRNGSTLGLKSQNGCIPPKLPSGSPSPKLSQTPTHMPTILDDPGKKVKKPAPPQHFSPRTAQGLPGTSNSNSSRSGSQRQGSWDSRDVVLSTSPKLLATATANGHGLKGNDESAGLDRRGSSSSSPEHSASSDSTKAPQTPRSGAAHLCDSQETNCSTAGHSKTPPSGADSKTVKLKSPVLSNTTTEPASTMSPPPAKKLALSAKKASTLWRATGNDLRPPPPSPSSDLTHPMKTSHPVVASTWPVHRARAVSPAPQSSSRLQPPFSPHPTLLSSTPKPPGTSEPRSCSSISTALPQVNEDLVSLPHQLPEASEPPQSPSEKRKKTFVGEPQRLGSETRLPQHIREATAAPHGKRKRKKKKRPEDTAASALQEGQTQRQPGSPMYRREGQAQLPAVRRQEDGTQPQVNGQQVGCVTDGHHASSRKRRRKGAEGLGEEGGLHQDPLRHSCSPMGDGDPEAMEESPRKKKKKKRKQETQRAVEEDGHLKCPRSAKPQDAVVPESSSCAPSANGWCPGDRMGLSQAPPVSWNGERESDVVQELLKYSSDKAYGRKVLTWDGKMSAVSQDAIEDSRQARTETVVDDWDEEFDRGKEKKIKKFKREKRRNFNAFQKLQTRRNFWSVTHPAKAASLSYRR
Summary of the method: as §1

USP38 = target: T2, USP38 (UniProt Q8NB14)
T2 sequence (whole entry): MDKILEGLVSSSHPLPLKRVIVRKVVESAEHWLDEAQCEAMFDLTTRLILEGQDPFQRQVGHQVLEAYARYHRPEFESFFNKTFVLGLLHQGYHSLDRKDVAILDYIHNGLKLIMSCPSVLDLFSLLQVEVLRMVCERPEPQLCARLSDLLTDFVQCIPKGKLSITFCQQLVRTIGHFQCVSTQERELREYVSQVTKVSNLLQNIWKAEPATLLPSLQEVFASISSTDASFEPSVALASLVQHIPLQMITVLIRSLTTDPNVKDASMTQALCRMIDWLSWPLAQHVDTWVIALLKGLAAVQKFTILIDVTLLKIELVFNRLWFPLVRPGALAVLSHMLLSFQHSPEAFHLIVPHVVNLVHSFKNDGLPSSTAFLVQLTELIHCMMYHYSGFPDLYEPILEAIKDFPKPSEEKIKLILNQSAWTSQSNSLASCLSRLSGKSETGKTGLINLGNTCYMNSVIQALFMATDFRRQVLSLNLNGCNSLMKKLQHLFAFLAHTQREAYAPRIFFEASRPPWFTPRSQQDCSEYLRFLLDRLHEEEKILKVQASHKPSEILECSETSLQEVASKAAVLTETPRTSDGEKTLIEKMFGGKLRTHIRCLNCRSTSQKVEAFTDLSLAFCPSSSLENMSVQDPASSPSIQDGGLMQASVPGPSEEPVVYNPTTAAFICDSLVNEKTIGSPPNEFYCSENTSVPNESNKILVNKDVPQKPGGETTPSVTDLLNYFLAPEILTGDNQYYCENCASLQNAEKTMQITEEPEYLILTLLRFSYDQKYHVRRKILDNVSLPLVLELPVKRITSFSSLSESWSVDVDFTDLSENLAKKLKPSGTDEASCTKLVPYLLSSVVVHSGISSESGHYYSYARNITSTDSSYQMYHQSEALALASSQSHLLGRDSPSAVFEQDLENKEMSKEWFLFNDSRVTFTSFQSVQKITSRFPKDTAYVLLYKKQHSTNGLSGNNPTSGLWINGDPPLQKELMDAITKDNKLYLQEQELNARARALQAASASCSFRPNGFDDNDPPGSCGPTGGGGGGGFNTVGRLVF
Summary of the method: as §1

USP39 = target: T3, USP39 (UniProt Q53GS9)
T3 sequence (whole entry): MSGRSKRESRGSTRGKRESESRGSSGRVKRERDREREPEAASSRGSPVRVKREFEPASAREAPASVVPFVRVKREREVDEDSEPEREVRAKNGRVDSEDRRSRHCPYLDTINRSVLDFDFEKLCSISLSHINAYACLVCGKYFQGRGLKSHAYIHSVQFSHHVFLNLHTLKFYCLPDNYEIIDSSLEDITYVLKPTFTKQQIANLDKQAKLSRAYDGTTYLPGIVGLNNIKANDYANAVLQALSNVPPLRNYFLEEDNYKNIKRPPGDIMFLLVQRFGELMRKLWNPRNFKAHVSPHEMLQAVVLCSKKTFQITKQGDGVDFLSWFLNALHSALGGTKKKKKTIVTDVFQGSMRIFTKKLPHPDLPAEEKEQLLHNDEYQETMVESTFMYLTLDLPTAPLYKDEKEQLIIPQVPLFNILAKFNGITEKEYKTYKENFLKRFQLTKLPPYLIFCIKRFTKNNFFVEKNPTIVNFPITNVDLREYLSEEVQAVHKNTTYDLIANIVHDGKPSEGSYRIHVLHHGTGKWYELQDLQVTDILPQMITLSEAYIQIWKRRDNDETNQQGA
Summary of the method: as §1

USP4 = target: T4, USP4 (UniProt Q13107)
T4 sequence (whole entry): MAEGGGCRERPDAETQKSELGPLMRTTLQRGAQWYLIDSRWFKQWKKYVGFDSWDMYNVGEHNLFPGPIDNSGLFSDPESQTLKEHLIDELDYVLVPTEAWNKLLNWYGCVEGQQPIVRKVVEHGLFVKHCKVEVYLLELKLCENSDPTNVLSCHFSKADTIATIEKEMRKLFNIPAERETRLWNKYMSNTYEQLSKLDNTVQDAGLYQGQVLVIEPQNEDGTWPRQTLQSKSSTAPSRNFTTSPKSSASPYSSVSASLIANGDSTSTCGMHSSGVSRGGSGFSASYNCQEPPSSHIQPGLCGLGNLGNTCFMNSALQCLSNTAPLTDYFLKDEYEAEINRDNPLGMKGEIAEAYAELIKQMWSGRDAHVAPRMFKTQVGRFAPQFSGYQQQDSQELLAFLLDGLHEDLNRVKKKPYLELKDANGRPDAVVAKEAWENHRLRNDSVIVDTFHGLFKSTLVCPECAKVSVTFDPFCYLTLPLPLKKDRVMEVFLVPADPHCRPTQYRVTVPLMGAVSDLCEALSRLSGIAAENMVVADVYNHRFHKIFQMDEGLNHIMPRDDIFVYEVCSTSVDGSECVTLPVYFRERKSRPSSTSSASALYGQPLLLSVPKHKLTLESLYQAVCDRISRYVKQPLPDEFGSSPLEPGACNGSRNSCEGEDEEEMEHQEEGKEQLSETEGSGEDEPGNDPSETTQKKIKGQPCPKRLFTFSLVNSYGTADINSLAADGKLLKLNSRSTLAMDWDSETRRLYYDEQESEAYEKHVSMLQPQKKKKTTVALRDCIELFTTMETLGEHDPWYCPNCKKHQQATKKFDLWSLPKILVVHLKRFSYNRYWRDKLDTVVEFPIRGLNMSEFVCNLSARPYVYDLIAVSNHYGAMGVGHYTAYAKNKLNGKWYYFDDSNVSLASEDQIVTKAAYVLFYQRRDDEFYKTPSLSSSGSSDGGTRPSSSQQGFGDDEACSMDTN
Summary of the method: as §1

Measured: log2 ratio of Biotin-Ahx-Ub-VS probe labelling

USP34, sequence (Q70CQ2 whole entry, the tested form may be a part): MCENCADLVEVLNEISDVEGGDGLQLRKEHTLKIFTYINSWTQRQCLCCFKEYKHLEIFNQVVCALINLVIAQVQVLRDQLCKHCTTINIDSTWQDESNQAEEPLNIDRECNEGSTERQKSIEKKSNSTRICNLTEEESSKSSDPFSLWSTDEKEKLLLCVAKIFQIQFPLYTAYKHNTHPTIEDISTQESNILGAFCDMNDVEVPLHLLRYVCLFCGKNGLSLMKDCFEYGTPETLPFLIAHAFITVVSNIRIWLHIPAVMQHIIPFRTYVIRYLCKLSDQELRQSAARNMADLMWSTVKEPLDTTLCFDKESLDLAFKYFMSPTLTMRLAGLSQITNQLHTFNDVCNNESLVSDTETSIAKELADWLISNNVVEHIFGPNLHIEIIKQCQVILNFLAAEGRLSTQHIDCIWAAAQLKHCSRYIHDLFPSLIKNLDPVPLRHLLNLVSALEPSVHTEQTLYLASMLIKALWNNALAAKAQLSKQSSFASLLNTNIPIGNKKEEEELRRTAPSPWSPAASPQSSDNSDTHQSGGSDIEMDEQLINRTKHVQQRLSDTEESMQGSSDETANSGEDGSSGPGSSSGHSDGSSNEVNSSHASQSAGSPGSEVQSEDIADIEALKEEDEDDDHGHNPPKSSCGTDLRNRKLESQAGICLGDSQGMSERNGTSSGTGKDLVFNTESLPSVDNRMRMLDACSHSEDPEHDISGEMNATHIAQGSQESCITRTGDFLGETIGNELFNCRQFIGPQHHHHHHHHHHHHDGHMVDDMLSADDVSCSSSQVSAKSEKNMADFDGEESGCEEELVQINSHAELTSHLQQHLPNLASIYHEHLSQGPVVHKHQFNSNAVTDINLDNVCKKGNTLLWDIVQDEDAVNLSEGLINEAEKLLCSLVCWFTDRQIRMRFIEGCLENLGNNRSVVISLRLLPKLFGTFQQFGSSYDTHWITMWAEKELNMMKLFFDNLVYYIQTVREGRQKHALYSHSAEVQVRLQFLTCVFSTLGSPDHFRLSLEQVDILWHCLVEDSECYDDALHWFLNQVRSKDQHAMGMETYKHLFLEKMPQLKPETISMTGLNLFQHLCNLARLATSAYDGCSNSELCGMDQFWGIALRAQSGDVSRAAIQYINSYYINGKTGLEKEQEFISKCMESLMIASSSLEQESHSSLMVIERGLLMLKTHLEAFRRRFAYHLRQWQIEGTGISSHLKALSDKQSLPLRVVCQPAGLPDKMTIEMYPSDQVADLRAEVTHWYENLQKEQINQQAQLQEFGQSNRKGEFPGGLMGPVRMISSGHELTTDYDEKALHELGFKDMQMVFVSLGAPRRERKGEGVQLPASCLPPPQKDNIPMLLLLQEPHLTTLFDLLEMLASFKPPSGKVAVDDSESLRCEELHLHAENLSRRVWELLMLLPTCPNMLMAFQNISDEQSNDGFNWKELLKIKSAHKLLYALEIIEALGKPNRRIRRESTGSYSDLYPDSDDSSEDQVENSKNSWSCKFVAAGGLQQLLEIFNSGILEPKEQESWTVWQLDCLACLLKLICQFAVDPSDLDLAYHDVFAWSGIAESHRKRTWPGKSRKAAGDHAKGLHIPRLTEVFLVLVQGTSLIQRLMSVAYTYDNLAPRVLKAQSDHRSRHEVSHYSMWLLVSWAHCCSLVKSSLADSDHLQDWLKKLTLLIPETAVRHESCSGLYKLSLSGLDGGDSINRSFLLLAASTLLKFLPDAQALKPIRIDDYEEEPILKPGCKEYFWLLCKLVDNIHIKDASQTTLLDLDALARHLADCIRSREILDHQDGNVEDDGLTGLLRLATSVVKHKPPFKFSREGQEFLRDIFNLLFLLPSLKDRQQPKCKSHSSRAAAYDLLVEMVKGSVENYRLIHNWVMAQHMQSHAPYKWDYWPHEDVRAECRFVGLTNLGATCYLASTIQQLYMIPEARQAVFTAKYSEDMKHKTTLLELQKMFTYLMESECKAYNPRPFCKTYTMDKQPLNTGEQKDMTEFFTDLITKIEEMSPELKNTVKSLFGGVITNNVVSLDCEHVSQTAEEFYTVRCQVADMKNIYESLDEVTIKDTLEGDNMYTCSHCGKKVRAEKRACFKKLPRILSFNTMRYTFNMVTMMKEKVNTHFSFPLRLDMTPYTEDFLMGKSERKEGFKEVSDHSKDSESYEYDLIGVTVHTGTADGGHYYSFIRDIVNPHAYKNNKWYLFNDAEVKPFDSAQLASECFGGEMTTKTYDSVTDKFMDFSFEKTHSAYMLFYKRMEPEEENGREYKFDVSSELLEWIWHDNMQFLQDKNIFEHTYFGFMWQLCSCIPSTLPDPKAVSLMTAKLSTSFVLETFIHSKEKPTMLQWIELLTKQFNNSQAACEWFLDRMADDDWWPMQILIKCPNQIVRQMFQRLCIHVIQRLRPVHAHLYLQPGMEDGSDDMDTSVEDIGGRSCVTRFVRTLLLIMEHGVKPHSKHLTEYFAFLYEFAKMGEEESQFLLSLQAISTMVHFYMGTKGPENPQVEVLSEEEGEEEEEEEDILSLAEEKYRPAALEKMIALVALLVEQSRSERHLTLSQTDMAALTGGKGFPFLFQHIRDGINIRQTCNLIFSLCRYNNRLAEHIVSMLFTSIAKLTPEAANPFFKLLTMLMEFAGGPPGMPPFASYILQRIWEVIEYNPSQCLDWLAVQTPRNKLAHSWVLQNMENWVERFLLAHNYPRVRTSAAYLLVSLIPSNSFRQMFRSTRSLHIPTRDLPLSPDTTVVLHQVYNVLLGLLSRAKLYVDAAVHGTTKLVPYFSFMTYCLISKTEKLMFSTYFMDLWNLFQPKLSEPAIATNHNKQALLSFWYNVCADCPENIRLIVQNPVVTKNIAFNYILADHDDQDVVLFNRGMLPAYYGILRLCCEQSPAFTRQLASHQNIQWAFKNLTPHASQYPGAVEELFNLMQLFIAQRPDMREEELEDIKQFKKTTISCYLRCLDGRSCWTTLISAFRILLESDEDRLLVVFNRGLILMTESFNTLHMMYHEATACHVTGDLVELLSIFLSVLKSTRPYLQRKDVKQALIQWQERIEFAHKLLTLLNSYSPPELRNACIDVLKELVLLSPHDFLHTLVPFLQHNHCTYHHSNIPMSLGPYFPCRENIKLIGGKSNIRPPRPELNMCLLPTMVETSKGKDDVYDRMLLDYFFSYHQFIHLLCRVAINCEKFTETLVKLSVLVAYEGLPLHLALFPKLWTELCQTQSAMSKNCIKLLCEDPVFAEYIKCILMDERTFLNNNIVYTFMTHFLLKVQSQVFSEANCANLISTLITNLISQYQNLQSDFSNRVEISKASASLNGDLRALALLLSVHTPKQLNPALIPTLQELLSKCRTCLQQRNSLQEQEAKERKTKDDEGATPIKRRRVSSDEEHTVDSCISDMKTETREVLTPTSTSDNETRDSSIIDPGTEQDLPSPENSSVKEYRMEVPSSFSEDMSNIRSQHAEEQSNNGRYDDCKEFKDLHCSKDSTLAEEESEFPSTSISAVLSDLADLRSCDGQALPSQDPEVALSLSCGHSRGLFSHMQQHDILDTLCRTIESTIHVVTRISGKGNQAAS

O=C(CCl)Nc1ccc(F)cc1Cl
inactive: USP34 -0.452 | USP36 0.0206 | USP38 -0.165 | USP39 0.253 | USP4 -0.129

Reference: the supplement of paper PMC11732987, “Enantioselective OTUD7B fragment discovery through chemoproteomics screening and high-throughput optimisation” (Communications Chemistry, 2025)
